Source: PubChem BioAssay (NCATS)
Records with an inconclusive call do not appear. Where a call stands in place of a potency, no number is given. Calls of active or inactive are those of the source. Calls follow the shape of the dose curve; as a rule, active = well fitted curve in the direction sought with a large enough effect; inconclusive = small, poorly fitted or top-dose-only effect, or another doubt; inactive = no such curve, though single readings can be large; an effect the other way counts as inactive or inconclusive.

Experiments:
[1] = molecular target: Aldehyde dehydrogenase, mitochondrial (Homo sapiens) (UniProt P05091); assay: qHTS for Inhibitors of the Aldehyde Dehydrogenase Family (ALDH2) Primary screen (AID 2061308); settings: ALDH2 enzyme inhibition qHTS, 1536-well; series mostly up to 56 µM; also: nearly all actives have a fitted effect of over 55% in size
[2] = molecular target: Retinal dehydrogenase 2 (Homo sapiens) (UniProt O94788); assay: qHTS for Inhibitors of the Aldehyde Dehydrogenase Family (ALDH1A2) Confirmation screens (AID 2061314); settings: ALDH1A2 enzyme inhibition qHTS confirmation; series mostly up to 45.9 µM; also: potency is read from the fitted curve at half-maximal effect; nearly all actives have a fitted effect of over 65% in size
[3] = molecular target: Aldehyde dehydrogenase 1A1 (Homo sapiens) (UniProt P00352); assay: qHTS for Inhibitors of the Aldehyde Dehydrogenase Family (ALDH1A1) Confirmatory screens (AID 2061316); settings: ALDH inhibition qHTS; series mostly up to 47.3 µM; also: potency is read from the fitted curve at half-maximal effect; nearly all actives have a fitted effect of over 65% in size
[4] = molecular target: Retinaldehyde dehydrogenase 3 (Homo sapiens) (UniProt P47895); assay: qHTS for Inhibitors of the Aldehyde Dehydrogenase Family (ALDH1A3) Primary screen (AID 2061315); settings: ALDH inhibition qHTS; series mostly up to 56 µM

| SMILES | Potency [1] | Potency [2] | Potency [3] | Potency [4] |
| --- | --- | --- | --- | --- |
| c1ccc(CNc2ccc(N3CCOCC3)cc2)cc1 | inactive | 12.7 µM (active) | 7.98 µM (active) |  |
| Cc1c(C(=O)OCC2CC2)[nH]c2c1C(=O)CC(c1ccco1)C2 (stereo not drawn) | inactive | 8.96 µM (active) | 1.59 µM (active) | inactive |
| N#Cc1ccc(Nc2ncc(-c3cccc4ccccc34)o2)cc1 | inactive |  |  | inactive |
| N#Cc1ccc(C(=O)NCC(=O)OC(C(=O)Nc2cc(C(F)(F)F)ccc2Cl)c2ccccc2)cc1 (stereo not drawn) | inactive |  |  | inactive |
| O=C(/C=C/c1ccc(F)cc1)Nc1cccc([S+](=O)([O-])Nc2ccccc2F)c1 | inactive |  |  | inactive |
